Laboratory results reported in PubChem BioAssay (NCI).
About 83,000 compounds went through this panel and 20% of them were active in at least one assay; those are over-represented in the sample as a whole.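 Results are percent growth after 48 hours of single-concentration exposure. 100 means growth as in untreated cells, lower positive values show inhibition; negative values down to -100 show cell death.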 Active and inactive are the calls of the source. Rule for the calls: active = growth percent below 10; inactive = the rest.

Assays:
Test in all cases: NCI-60 one-dose screen, 48 h (100 = growth as untreated, 0 = no growth, -100 = all killed)
Conditions in all cases: 10 µM unless noted
[1] = tested on: NCI-H23 lung
[2] = tested on: NCI-H226 lung
[3] = tested on: HOP-62 NSCLC
[4] = tested on: NCI-H460 lung
[5] = tested on: HOP-92 NSCLC
[6] = tested on: NCI-H522 lung
[7] = tested on: A549/ATCC NSCLC
[8] = tested on: 786-0 renal
[9] = tested on: COLO 205 colon
[10] = tested on: NCI-H322M lung

Measured: growth

COc1nc2c(cc1S(=O)(=O)c1ccccc1)CCc1c-2cnn1Cc1ccccc1
active: [5] 3.62%
inactive: [1] 54.1% | [2] 65.9% | [3] 56.2% | [4] 54% | [6] 43.2% | [7] 57.9% | [8] 52.3% | [9] 60.9%

Cc1cc(Nc2nc(-c3cccnc3)nc3ccccc23)n[nH]1
inactive: [1] 65.2% | [2] 43.9% | [3] 64.1% | [4] 41.9% | [5] 55.3% | [6] 43.7% | [7] 19% | [8] 55%
active: [9] -10.2%

O=C(Nc1ccc(Oc2ccc(F)cc2)c(Cl)c1)c1cccnc1
inactive: [1] 80% | [2] 99.8% | [10] 101% | [3] 106% | [5] 91.9% | [6] 72.3% | [7] 86% | [8] 92.3% | [9] 120%

CCCCNP1(NCCCC)=NP(NCCCC)(NCCCC)=NP(NCCCC)(NCCCC)=NP(NCCCC)(NCCCC)=N1
inactive: [2] 22.4% | [3] 10.2%
active: [1] -49.6% | [4] -8.78% | [5] -24.3% | [6] 7.68% | [7] 0.875% | [8] -6.24% | [9] -26.2%

COc1ccc(C(=O)COc2ccc(/C=C3\Oc4ccc(Cl)cc4C3=O)cc2)cc1
inactive: [1] 67.6% | [2] 92% | [3] 100% | [4] 111% | [5] 48.9% | [6] 80.5% | [7] 95.1% | [8] 106% | [9] 96%

O=C1/C(=C/c2ccc(Cl)c(Cl)c2)CN(C(=O)CCN2CCC(=NO)CC2)C/C1=C\c1ccc(Cl)c(Cl)c1
active: [1] -73.4% | [2] -40.6% | [3] -88.2% | [4] -66% | [5] -53.2% | [6] -90.4% | [7] -34.6% | [8] -79.6% | [9] -84.6%

O=C(/C=C\c1cccc([N+](=O)[O-])c1)c1ccccc1
inactive: [1] 81.3% | [2] 70.3% | [3] 90.8% | [4] 87.7% | [7] 92.9% | [8] 13.2%
active: [5] -27% | [6] -5.55% | [9] -71%

NC(=S)N/N=C/c1ccc(OCc2ccccc2)cc1
active: [6] -24.1%
inactive: [1] 84% | [2] 61.1% | [3] 93.8% | [5] 48.5% | [7] 68.4% | [8] 41.7% | [9] 56.9%

CCOC(=O)C12CCCC1=CC(=O)CC2 (centres undefined)
inactive: [1] 107% | [2] 107% | [3] 101% | [4] 107% | [5] 107% | [6] 105% | [7] 91.6% | [8] 104% | [9] 108%

COc1cc2c(cc1O)CCc1cc(O)cc(OC)c1-2
inactive: [1] 99.3% | [2] 87.4% | [10] 101% | [3] 105% | [5] 103% | [6] 61.5% | [7] 87.6% | [8] 97.1% | [9] 110%

CC/C(=C(\c1ccc(O)cc1)c1ccc(OCCN(C)CCN(C)C(=O)CCCCC(=O)c2c(C)[nH]c(/C=C3\N=C(c4ccc[nH]4)C=C3OC)c2C)cc1)c1ccccc1
inactive: [1] 94.1% | [2] 90.5% | [10] 88.7% | [3] 81% | [5] 63.4% | [6] 84.3% | [7] 88.5% | [8] 103% | [9] 91.3%

CCN(CC)c1ccc(/C=C/C2=[N+](C)c3ccccc3C2(C)C)cc1
active: [2] 9.04% | [5] -10.7% | [6] 5.08% | [8] 8.12% | [9] 4.92%
inactive: [1] 18.6% | [10] 27.2% | [3] 13.8% | [7] 14.4%

CC(=O)Nc1ccc2c(c1)c(NC(C)=O)nn2C(=O)Nc1ccc(Cc2ccccc2)cc1
inactive: [1] 26.8% | [2] 62.7% | [3] 44.3% | [4] 76.4% | [6] 76.3% | [7] 92.1% | [8] 67.9% | [9] 102%
active: [5] -42.8%

CC1(C)CC(=O)C(c2c(-c3ccccc3)[nH]c3[nH]c(=S)[nH]c(=O)c23)=C(O)C1
inactive: [1] 110% | [2] 108% | [3] 112% | [5] 84.7% | [6] 107% | [7] 89.8% | [8] 104% | [9] 119%

Cc1cc(=O)oc2cc(Oc3nc(-c4ccc(Cl)cc4)cn4c(-c5ccc(Cl)cc5)cnc34)ccc12
inactive: [1] 78.1% | [2] 93% | [3] 99.7% | [4] 93.3% | [5] 91% | [6] 95.8% | [7] 101% | [9] 97.5%

CC[n+]1ccc2c(c1)C(=O)c1nccc3c1c-2nc1ccccc13
active: [1] -27.9% | [2] -67.1% | [3] -27.6% | [4] -82.1% | [5] -11.9% | [6] -38% | [7] -4.31% | [8] -14.4% | [9] -23.8%

CC1=C(NCCN2CCCC2)C(=O)c2c(OCc3ccc(F)c(Cl)c3)cccc2C1=O
inactive: [1] 69.8% | [2] 90.4% | [3] 68.8% | [5] 57.1% | [6] 76% | [7] 78.3% | [8] 63.6% | [9] 69.5%

Nc1cc(O)cc2cccnc12
inactive: [1] 53.1% | [2] 94.4% | [3] 86.6% | [4] 67.6% | [5] 103% | [6] 50.6% | [7] 86.3% | [8] 105% | [9] 113%

COc1ccc(/C=C/C(=O)c2ccc(NC(=O)c3cc4cc5ccccc5nc4s3)cc2)cc1OC
inactive: [1] 87% | [10] 84.2% | [3] 92.3% | [4] 99.9% | [5] 108% | [6] 95.9% | [7] 105% | [8] 106% | [9] 99.5%

CCCCCCCCCCCCNC(=O)[C@H]1CSC(c2ccc(OC)c(F)c2)N1 (some centres undefined)
active: [1] -78.2% | [10] -98.4% | [3] -81.8% | [4] -71.8% | [5] -93.8% | [6] -73.5% | [7] -88.5% | [8] -96.6% | [9] -81.5%

CC/C=C\C[C@H](O)C/C=C1/C(=O)C=C[C@@H]1C/C=C\CCCC(N)=O
inactive: [10] 29.7% | [5] 37.6%
active: [1] -38.3% | [3] -15.6% | [4] -9.93% | [6] -19.3% | [7] -23.5% | [8] -24.2% | [9] -27.8%

O=C(CN1CCOCC1)Nc1ccc(Cn2nnc3c2C(=O)c2nnn(Cc4ccc(NC(=O)CN5CCOCC5)cc4)c2C3=O)cc1
active: [1] -21.1% | [10] -3.02% | [3] -38.6% | [4] 5.66% | [5] -36.9% | [6] -43% | [7] -11.9% | [9] -83.9%
inactive: [8] 12.1%

COc1ccc2nc3cc(Cl)ccc3c(N3CCN(c4nccc(Nc5ccccc5)n4)CC3)c2c1
active: [6] 7.15%
inactive: [1] 69.8% | [2] 95.4% | [3] 79.2% | [5] 67% | [7] 65.1% | [8] 59.1% | [9] 89.8%

CCCCCCCCCCCCCCCCCCNC(=O)[C@H]1CSC(c2ccc(F)c(OC)c2)N1 (some centres undefined)
inactive: [9] 20.1%
active: [1] 5.24% | [10] -22.2% | [3] -97.6% | [4] -77.7% | [5] -5.83% | [6] 7.12% | [7] -12.9% | [8] -10.6%

O=c1c2c3c(sc2n2c(CCl)nnc2n1Cc1ccccc1)CCCC3
inactive: [3] 54.7% | [7] 28.5%
active: [1] -42.1% | [10] -97% | [4] -11.5% | [5] -81.7% | [6] -57.1% | [8] -18% | [9] -39.1%

Cc1cc(Nc2nc(N3CCN(C)CC3)nc3ccccc23)n[nH]1
inactive: [1] 91.6% | [10] 86.4% | [3] 81.4% | [4] 69.6% | [5] 59.8% | [6] 41.2% | [7] 65.2% | [8] 59.8% | [9] 58%

O=C1/C(=C/c2ccc(Cl)cc2Cl)CN(S(=O)(=O)c2ccccc2)C/C1=C\c1ccc(Cl)cc1Cl
active: [1] -37.6% | [10] -0.804% | [3] -2.25% | [4] -24.1% | [5] -3.29% | [6] -34.1% | [7] 3.06% | [8] -81.2% | [9] -15.9%

Cc1ccccc1CCO
inactive: [1] 100% | [10] 90.8% | [3] 89.1% | [4] 105% | [5] 104% | [6] 76.2% | [7] 85.4% | [8] 100% | [9] 92.7%

Nc1ccc(Nc2nccc(-c3ccc4ccccc4c3)n2)cc1
inactive: [1] 41.2% | [10] 64.5% | [3] 44.2% | [4] 17.8% | [5] 65.1% | [6] 27.6% | [7] 25.5% | [8] 58.7% | [9] 49.4%

COc1ccc(C2CC(=O)Nc3c2c(C)nn3-c2nc3ccccc3[nH]2)cc1 (centres undefined)
inactive: [1] 99.1% | [10] 53.9% | [3] 116% | [4] 20.8% | [5] 89.1% | [6] 98.2% | [7] 97.4% | [8] 106% | [9] 129%

O=C(/C=C/c1cc2ccccc2[nH]c1=O)/C=C/c1cc2ccccc2[nH]c1=O
inactive: [10] 86.9% | [5] 68.7%
active: [1] -41.6% | [3] 0.443% | [4] -36.7% | [6] -51.1% | [7] -8% | [8] -59.5% | [9] -11.6%

COc1ccc(CN2C(=O)/C(=C\c3cc(OC)c(OC)c(OC)c3)c3cc(OC)ccc32)cc1
inactive: [3] 17.1% | [5] 37.6%
active: [1] -44% | [10] 8.29% | [4] -42.2% | [6] -70.1% | [7] 3.05% | [8] 9.78% | [9] -46.3%

O=C1c2c[n+](Cc3ccccc3)ccc2-c2nc3ccccc3c3ccnc1c23
active: [1] -32.8% | [10] -17.8% | [3] -27.2% | [4] -55% | [5] -45.4% | [6] -66.3% | [7] -26.1% | [8] -5.78% | [9] -90.1%

COc1ccc(/C=C2\CN(C(=O)CCN3CCC(=NO)CC3)C/C(=C\c3ccc(OC)cc3)C2=O)cc1
active: [1] -4.73% | [4] -34.5% | [6] -29.7% | [8] -10.3% | [9] -23.7%
inactive: [10] 17.8% | [3] 44.8% | [5] 89% | [7] 36.5%

C/C(Cc1ccc(Cl)cc1)=C(\c1ccc(OCCN2CCCCCC2)cc1)c1ccc(OC(=O)Cc2ccccc2)cc1
active: [9] -45.1%
inactive: [1] 71.3% | [10] 67.3% | [3] 85.7% | [4] 18.2% | [5] 48.4% | [6] 62.9% | [7] 61.3% | [8] 65%

C=C1CCC2C3(C)COC(c4ccc(SC)cc4)OC3CCC2(C)C1C/C=C1/C(=O)OCC1O (centres undefined)
inactive: [1] 44.9% | [10] 102% | [3] 107% | [4] 81.8% | [5] 81.7% | [6] 73.3% | [7] 83.6% | [8] 78.4% | [9] 72.3%
